# Test results published in PubChem BioAssay AID602438 (Sanford-Burnham Center for Chemical Genomics, 2012).
# About 3,100 (0.86%) of roughly 360,000 compounds were called active.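 The calls were made as follows: active = inhibition or corrected inhibition above about 18%, plus a signal ratio from 0.5 to 1.5 (limit read from the data, passing the limit was not always enough); inactive = the rest.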 Shown is part of a subset that was picked to be rich in actives.
# Molecular target: Neuropilin-1 (Homo sapiens) (UniProt O14786)
# Sequence (O14786 whole entry, looked up): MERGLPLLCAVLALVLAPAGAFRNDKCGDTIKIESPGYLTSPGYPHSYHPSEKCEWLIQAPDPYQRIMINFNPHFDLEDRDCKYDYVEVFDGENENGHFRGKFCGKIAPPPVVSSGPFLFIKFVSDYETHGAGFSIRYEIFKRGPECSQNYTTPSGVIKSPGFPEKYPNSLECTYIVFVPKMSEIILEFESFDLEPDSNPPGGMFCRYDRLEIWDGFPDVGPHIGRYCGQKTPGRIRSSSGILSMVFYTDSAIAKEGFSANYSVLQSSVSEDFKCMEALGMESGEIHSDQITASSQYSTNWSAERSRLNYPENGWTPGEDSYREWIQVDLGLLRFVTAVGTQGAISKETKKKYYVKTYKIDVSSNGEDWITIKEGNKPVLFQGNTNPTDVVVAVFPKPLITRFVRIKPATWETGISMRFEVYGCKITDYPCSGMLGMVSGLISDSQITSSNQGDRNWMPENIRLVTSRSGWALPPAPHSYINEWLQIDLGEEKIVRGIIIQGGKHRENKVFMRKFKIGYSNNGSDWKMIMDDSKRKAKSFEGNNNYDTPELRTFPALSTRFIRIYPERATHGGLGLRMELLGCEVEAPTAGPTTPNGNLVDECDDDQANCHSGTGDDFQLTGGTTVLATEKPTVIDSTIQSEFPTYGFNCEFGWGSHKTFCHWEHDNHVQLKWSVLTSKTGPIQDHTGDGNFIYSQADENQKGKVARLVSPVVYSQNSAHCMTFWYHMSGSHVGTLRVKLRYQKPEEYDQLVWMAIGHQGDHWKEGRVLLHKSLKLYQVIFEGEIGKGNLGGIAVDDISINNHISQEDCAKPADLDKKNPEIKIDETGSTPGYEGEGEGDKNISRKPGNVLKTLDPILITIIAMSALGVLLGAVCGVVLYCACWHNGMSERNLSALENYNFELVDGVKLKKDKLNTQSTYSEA
# Assay: modulators of CendR peptide binding to NRP-1, primary screen, biochemical, fluorescence polarization, uHTS (AID 602438)
# Conditions: FAM-RPARPAR peptide binding to NRP-1, fluorescence polarization; at 25 µM; active compounds read high
row,Compound,inhibition
1,CCOC(=O)c1c(/N=C/C2C(=O)CC(C)(C)CC2=O)sc(C)c1C,-41.2% (inactive)
2,CC(=O)NC(CC(=O)Nc1nc(-c2ccccc2)c(C(C)=O)s1)c1ccccc1 (centres undefined),-4.6% (inactive)
3,COc1ccc([N+](=O)[O-])cc1N(CC(O)Cn1nnc2ccccc21)S(=O)(=O)c1ccc(C)cc1 (centres undefined),7% (inactive)
4,O=C(NC1CCCC1)C(NS(=O)(=O)c1ccc(Br)s1)c1ccccc1 (centres undefined),-3% (inactive)
5,COc1ccc(C(C(=O)NCc2ccccc2)n2c(=O)c(-c3ccccc3)nc3ccccc32)cc1 (centres undefined),-0.4% (inactive)
6,COc1cccc(-c2ccc3c(c2)N(Cc2ccccc2OC)C(=O)C(C)S3)c1 (centres undefined),21.5% (active)
7,CCOC(=O)N1CCN(C(=O)c2nn(-c3ccc(C)cc3)c(=O)c3c2c2ccccc2n3C)CC1,17.7% (active)
8,CCN1C(=O)N[C@@H](c2ccccc2)[C@H](C(C)=O)[C@H]1C,7.8% (inactive)
9,O=C(O)c1ccccc1OCc1ccccc1Cl,5.3% (inactive)
10,CC1CC(C)CN(S(=O)(=O)c2ccc(C(=O)NN3CCOCC3)cc2)C1 (centres undefined),-2.9% (inactive)
11,CCOCCCn1c(SCC(=O)Nc2cc(OC)ccc2OC)nc2ccccc2c1=O,6.3% (inactive)
12,CCOC(=O)N1CCC(N(CCOC)C(=O)Nc2ccc(C)c(C)c2)CC1,-9.1% (inactive)
13,COc1ccc(S(=O)(=O)c2c[nH]c(=S)[nH]c2=O)cc1Cl,-6% (inactive)
14,CN(CCO)C(=O)c1nc[nH]c1C(=O)N(C)Cc1ccccc1,9.7% (inactive)
15,COc1ccc(CN2[C@@H](CC(=O)O)c3cc(F)ccc3S2(=O)=O)cc1,26.2% (active)
16,COc1ccc(CCN=C2SCC(=O)N2Cc2ccccc2)cc1OC,32.3% (active)
17,COC(=O)[C@@]1(Cc2ccc(F)cc2)[C@H]2c3cc(C(=O)N4CCCC4)n(C[C@H](O)CO)c3C[C@H]2CN1C(=O)c1ccccc1,-11.6% (inactive)
18,Cc1ccc(-c2ccc(C3=CC(=O)CC(C)(C)C3=O)cc2)cc1,4.5% (inactive)
19,COc1ccc(OC)c(S(=O)(=O)Nc2ccccc2F)c1,-3.6% (inactive)
20,COC(=O)C1[C@H]2SC(C)(C)C(C(=O)OC)N2C(=O)N1Cc1nc2ccccc2s1 (some centres undefined),4.5% (inactive)
21,CCOc1cc(CNCCN(C)C)c(Cl)cc1OCC(=O)NCCc1ccccc1,-1.5% (inactive)
22,C[C@H]1CC[C@]2(O[C@@H](CCO)C[C@@H](O)[C@@H]2O)O1,13.5% (inactive)

row,Compound,inhibition
1,Cc1ccc(S(=O)(=O)N(C)c2ccc(OCC(=O)OCc3ccc(C#N)cc3)cc2)cc1,-6.5% (inactive)
2,C=CCOc1nc2c(c(=O)n(C)c(=O)n2C)n1Cc1ccc(Cl)cc1Cl,7.1% (inactive)
3,Cc1onc(-c2ccccc2)c1C(=O)N1CCN(S(=O)(=O)c2ccccc2C(F)(F)F)CC1,-195% (inactive)
4,Cc1ccc(S(=O)(=O)N(CC(O)CN2CCCCC2)c2cccc([N+](=O)[O-])c2)cc1 (centres undefined),-0.8% (inactive)
5,CC1(C)CC(=O)CC2(C1)NCC(c1ccccc1Cl)c1c2[nH]c2ccccc12 (centres undefined),-3.3% (inactive)
6,Cc1c(CCO)c(=O)n(-c2ccccc2)n1S(=O)(=O)c1ccc(F)cc1,-66% (inactive)
7,Cc1nc(S(=O)(=O)c2ccc(Br)cc2)nc2c1CCC2,0.1% (inactive)
8,O=C(CN1CCN(Cc2ccc(F)cc2Cl)C1=O)NCc1cccs1,-1.9% (inactive)
9,O=c1cc(Cl)c2ccccc2n1-c1ccccc1,0% (inactive)
10,COc1ccc(CN2C3CCCC2CC(NC(=O)c2cccc(F)c2)C3)cc1 (centres undefined),-2.7% (inactive)
11,CCOc1ccc(-c2nc(C)sc2CC(=O)O)cc1,0.2% (inactive)
12,COc1cccc(C2=CC(=O)C[C@H](c3ccc(OC)c(OC)c3)C2)c1,-4.1% (inactive)
13,CCOC(=O)c1cccnc1NC(=O)c1ccncc1,-9.5% (inactive)
14,CCN(CC)S(=O)(=O)c1ccc2[nH]cc(C(=O)NCCc3ccccc3)c(=O)c2c1,8.6% (inactive)
15,OCC[C@H]1C[C@H](O)[C@@H](O)[C@]2(CCCCO2)O1,28.3% (active)
16,CCN(CC)C(=O)c1nc[nH]c1C(=O)N(C)Cc1ccccc1,29.2% (active)
17,CCCNC(=O)COc1coc(CN2CCN(Cc3ccccc3)CC2)cc1=O,22.7% (active)
18,COc1ccc(Cl)cc1S(=O)(=O)N1CCN(CC(=O)C(C)(C)C)CC1,21.7% (active)
19,Cc1cc2c(cc1C)N(C(=O)CN1C(=O)c3ccccc3C1=O)C(C)(C)c1ssc(=S)c1-2,23.1% (active)
20,CCCc1nnc(NC(=O)CCC(=O)NC2CC2)s1,-3.9% (inactive)
21,COc1ccc(CNC(=O)[C@H](Cc2c[nH]c3ccccc23)NC(C)=O)cc1OC,-6.3% (inactive)
22,CC1OC2C(OC1C)N(S(C)(=O)=O)CCN2S(C)(=O)=O (centres undefined),-3.5% (inactive)
